Data taken from PubChem BioAssay.
Calls of active or inactive are those of the source.

What was measured:
[1] = test system: PRMT1 (protein arginine N-methyltransferase 1); assay: PRMT1 binders on small-molecule microarrays, primary screen, biochemical, small-molecule microarray, 635 nm fluorescence (AID 1088); settings: small-molecule microarray binding, higher = more signal;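 note: binding of Prmt1 protein to compounds spotted on small-molecule microarray slides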
[2] = yeast growth modulation, basal conditions, primary screen, YJM789 clinical isolate, OD600, 24 h (AID 1089);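 note: growth of clinical yeast isolate S. cerevisiae YJM 789 seeded 1000 cells per well; test concentration not given here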; settings: S. cerevisiae YJM789 growth, higher = more signal, called active from +8 up or from −8 down
[3] = fission yeast growth modulation, primary screen, strain 972, OD600, 24 h, no modulator (AID 1090);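 note: basal condition with compound alone and no growth modifier present; test concentration not given here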; settings: S. pombe 972 growth, higher = more signal, called active from +8 up or from −8 down
[4] = S. cerevisiae growth modulation with rapamycin, primary screen, strain BY4716, OD600, 96 h (AID 1091); settings: higher = more signal, called active from +8 up or from −8 down; note: test concentration not given here
[5] = molecular target: Torsin-1A-interacting protein 2 (Homo sapiens) (UniProt Q8NFQ8); assay: LULL1 binders on small-molecule microarray, primary screen, cell lysate, human LULL1 lysate, 635/667 nm fluorescence (AID 1092); settings: hLULL1 lysate binding, 635 nm fluorescence, higher = more signal;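 note: probe is lysate of COS7 cells overexpressing human LULL1; score merges per-feature 667 nm fluorescence with signal-to-noise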
[6] = E. coli growth modulation, two-sided OD650, primary screen, E. coli filamentation project, strain DRC41, 24 h (AID 1093); settings: OD650, 24 h, higher = more signal, called active from +8 up or from −8 down;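 note: MC1000 strain lacking acrAB efflux and sulA so SOS filamentation is blocked; test concentration not given here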
[7] = small-molecule microarray binders of probe aLefty2, primary screen, biochemical, biotinylated probe, 635/667 nm fluorescence (AID 1094); settings: higher = more signal;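 note: score merges spot fluorescence near 667 nm with spot signal-to-noise ratio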
[8] = test system: Noggin (protein binding on small-molecule microarray); assay: Noggin binders on small-molecule microarray, primary screen, biochemical, 635/667 nm fluorescence (AID 1095); settings: 635 nm fluorescence, higher = more signal;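 note: score merges 667 nm feature fluorescence with signal to noise over triplicate slides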
[9] = molecular target: Neurogenic locus notch homolog protein 3 (Homo sapiens) (UniProt Q9UM47); assay: NOTCH3 binders on small-molecule microarray, primary screen, biochemical, 635/667 nm fluorescence (AID 1096); settings: NOTCH3 binding, 635 nm fluorescence, higher = more signal
[10] = small-molecule microarray binders of probe aEGFR, primary screen, biochemical, biotinylated probe, 635/667 nm fluorescence (AID 1097); settings: higher = more signal;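 note: probe is a biotinylated anti-EGFR antibody binding compounds printed on slides; score combines fluorescence near 667 nm and signal to noise of each spot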
[11] = test system: Plasmodium falciparum Sir2 (PF13_0152, Sir2A); assay: pfSir2 binders on small-molecule microarrays, primary screen, biochemical, small-molecule microarray, 635 nm fluorescence (AID 1098); settings: small-molecule microarray binding, fluorescence 635 nm; higher = more signal;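 note: score merges spot fluorescence intensity with its signal-to-noise ratio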
[12] = small-molecule microarray binders of probe aDKK1, primary screen, biochemical, biotinylated probe, 635/667 nm fluorescence (AID 1099); settings: higher = more signal;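 note: score merges 667nm spot fluorescence with signal to noise across triplicate slides; reference of the scale not given here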
[13] = small-molecule microarray binders of probe aCHRDL2, primary screen, biochemical, biotinylated probe, 635/667 nm fluorescence (AID 1100); settings: higher = more signal
[14] = splicing luciferase reporter signal modulators, primary screen, spliceosome inhibition project, cell-based, HEK293, splice +/- reporter (AID 1101); settings: luminescence, 24 h, higher = more signal, called active from +8 up or from −8 down;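 note: HEK293 cells carrying a splicing-competent luciferase reporter gene; test concentration not given here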
[15] = molecular target: Fibroblast growth factor 10 (Homo sapiens) (UniProt O15520); assay: FGF10 binders on small-molecule microarrays, primary screen, biochemical, small-molecule microarray, 635 nm fluorescence (AID 1102); settings: FGF10 binding, fluorescence 635 nm, higher = more signal
[16] = test system: glycogen synthase kinase-3 (GSK3A per assay name; protocol says GSK3B); assay: GSK3 binders on small-molecule microarrays, primary screen, biochemical, small-molecule microarray, 635 nm fluorescence, GSK3A (AID 1103); settings: small-molecule microarray binding, fluorescence 635 nm; higher = more signal; note: the record names both GSK3A and GSK3B
[17] = molecular target: Epidermal growth factor receptor (Homo sapiens) (UniProt P00533); assay: EGFR binders on small-molecule microarrays, primary screen, biochemical, small-molecule microarray, 635 nm fluorescence (AID 1104); settings: EGFR binding, higher = more signal;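 note: score merges 667 nm emission intensity with spot signal to noise over triplicate slides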
[18] = molecular target: Follistatin-related protein 3 (Homo sapiens) (UniProt O95633); assay: FSTL3 binders on small-molecule microarrays, primary screen, biochemical, small-molecule microarray, 635 nm fluorescence (AID 1105); settings: FSTL3 binding, higher = more signal;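 note: score merges emission near 667 nm and signal to noise per printed spot across three slides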
[19] = molecular target: Dickkopf-related protein 1 (Homo sapiens) (UniProt O94907); assay: DKK1 binders on small-molecule microarrays, primary screen, biochemical, small-molecule microarray, 635 nm fluorescence scan (AID 1106); settings: DKK1 binding, higher = more signal;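 note: score merges emission near 667 nm with signal to noise over three replicate slides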
[20] = test system: Inhibin beta A chain (activin A); assay: INHBA (activin A) binders on microarrays, primary screen, biochemical, small-molecule microarray, 635 nm fluorescence scan (AID 1107); settings: small-molecule microarray binding, higher = more signal;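 note: mouse activin A protein probed at 4.33 µg/mL on printed slides; score merges bound-protein fluorescence near 667 nm with spot signal-to-noise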

Torsin-1A-interacting protein 2 (Homo sapiens), sequence (Q8NFQ8 whole entry, looked up): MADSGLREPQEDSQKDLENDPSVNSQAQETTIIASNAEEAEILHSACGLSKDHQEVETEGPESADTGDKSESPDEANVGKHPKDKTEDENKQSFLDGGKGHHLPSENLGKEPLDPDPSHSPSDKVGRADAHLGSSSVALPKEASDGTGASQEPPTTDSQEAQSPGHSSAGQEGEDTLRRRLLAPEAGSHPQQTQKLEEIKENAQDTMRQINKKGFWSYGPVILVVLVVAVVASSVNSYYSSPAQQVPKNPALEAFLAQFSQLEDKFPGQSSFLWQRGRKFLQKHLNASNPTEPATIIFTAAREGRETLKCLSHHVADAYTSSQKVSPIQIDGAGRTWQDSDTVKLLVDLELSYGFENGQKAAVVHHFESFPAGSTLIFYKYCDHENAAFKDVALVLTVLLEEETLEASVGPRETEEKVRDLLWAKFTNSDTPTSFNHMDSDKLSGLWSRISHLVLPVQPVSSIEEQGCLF
Epidermal growth factor receptor (Homo sapiens), sequence (P00533 whole entry, looked up): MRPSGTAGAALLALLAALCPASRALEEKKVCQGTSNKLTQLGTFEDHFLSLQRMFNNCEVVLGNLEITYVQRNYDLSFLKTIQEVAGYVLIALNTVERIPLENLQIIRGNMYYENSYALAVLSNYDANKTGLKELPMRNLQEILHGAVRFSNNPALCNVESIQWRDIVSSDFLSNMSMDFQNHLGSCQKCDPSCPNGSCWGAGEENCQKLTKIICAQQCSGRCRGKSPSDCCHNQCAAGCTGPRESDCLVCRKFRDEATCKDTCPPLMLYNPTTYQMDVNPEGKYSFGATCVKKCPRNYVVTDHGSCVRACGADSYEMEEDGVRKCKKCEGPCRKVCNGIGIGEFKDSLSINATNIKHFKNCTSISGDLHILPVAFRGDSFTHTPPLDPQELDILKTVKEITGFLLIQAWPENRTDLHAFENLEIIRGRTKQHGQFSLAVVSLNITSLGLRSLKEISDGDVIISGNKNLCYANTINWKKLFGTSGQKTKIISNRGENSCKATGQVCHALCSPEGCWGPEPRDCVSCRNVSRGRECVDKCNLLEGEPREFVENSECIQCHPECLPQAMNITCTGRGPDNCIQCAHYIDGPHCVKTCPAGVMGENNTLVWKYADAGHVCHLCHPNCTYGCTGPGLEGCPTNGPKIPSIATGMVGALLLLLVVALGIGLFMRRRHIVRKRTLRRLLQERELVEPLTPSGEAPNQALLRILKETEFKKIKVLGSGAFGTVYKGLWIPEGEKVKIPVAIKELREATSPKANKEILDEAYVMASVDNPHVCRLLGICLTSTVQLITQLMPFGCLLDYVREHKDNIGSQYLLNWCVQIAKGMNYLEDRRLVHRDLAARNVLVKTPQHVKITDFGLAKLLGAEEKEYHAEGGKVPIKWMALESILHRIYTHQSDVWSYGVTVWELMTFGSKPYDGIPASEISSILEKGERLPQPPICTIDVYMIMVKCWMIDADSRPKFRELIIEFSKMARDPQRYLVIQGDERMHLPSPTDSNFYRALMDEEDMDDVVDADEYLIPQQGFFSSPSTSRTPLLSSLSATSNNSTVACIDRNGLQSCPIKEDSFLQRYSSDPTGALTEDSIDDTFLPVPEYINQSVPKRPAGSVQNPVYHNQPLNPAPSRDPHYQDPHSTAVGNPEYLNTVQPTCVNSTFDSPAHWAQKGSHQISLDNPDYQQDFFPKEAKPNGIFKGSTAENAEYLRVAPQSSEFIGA
Fibroblast growth factor 10 (Homo sapiens), sequence (O15520 whole entry, looked up): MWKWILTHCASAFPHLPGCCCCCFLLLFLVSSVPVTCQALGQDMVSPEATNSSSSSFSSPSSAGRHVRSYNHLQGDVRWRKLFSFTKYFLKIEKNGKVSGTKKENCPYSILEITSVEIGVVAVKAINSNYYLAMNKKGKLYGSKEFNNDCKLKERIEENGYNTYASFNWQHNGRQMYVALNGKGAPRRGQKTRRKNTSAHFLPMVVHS
Follistatin-related protein 3 (Homo sapiens), sequence (O95633 whole entry, looked up): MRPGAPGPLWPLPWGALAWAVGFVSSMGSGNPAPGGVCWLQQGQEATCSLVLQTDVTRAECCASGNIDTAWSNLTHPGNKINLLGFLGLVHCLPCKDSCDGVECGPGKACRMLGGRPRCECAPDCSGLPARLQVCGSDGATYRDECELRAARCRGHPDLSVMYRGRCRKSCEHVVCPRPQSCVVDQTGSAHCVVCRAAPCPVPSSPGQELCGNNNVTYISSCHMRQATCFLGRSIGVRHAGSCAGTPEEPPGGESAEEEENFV
Neurogenic locus notch homolog protein 3 (Homo sapiens), sequence (Q9UM47 whole entry, looked up): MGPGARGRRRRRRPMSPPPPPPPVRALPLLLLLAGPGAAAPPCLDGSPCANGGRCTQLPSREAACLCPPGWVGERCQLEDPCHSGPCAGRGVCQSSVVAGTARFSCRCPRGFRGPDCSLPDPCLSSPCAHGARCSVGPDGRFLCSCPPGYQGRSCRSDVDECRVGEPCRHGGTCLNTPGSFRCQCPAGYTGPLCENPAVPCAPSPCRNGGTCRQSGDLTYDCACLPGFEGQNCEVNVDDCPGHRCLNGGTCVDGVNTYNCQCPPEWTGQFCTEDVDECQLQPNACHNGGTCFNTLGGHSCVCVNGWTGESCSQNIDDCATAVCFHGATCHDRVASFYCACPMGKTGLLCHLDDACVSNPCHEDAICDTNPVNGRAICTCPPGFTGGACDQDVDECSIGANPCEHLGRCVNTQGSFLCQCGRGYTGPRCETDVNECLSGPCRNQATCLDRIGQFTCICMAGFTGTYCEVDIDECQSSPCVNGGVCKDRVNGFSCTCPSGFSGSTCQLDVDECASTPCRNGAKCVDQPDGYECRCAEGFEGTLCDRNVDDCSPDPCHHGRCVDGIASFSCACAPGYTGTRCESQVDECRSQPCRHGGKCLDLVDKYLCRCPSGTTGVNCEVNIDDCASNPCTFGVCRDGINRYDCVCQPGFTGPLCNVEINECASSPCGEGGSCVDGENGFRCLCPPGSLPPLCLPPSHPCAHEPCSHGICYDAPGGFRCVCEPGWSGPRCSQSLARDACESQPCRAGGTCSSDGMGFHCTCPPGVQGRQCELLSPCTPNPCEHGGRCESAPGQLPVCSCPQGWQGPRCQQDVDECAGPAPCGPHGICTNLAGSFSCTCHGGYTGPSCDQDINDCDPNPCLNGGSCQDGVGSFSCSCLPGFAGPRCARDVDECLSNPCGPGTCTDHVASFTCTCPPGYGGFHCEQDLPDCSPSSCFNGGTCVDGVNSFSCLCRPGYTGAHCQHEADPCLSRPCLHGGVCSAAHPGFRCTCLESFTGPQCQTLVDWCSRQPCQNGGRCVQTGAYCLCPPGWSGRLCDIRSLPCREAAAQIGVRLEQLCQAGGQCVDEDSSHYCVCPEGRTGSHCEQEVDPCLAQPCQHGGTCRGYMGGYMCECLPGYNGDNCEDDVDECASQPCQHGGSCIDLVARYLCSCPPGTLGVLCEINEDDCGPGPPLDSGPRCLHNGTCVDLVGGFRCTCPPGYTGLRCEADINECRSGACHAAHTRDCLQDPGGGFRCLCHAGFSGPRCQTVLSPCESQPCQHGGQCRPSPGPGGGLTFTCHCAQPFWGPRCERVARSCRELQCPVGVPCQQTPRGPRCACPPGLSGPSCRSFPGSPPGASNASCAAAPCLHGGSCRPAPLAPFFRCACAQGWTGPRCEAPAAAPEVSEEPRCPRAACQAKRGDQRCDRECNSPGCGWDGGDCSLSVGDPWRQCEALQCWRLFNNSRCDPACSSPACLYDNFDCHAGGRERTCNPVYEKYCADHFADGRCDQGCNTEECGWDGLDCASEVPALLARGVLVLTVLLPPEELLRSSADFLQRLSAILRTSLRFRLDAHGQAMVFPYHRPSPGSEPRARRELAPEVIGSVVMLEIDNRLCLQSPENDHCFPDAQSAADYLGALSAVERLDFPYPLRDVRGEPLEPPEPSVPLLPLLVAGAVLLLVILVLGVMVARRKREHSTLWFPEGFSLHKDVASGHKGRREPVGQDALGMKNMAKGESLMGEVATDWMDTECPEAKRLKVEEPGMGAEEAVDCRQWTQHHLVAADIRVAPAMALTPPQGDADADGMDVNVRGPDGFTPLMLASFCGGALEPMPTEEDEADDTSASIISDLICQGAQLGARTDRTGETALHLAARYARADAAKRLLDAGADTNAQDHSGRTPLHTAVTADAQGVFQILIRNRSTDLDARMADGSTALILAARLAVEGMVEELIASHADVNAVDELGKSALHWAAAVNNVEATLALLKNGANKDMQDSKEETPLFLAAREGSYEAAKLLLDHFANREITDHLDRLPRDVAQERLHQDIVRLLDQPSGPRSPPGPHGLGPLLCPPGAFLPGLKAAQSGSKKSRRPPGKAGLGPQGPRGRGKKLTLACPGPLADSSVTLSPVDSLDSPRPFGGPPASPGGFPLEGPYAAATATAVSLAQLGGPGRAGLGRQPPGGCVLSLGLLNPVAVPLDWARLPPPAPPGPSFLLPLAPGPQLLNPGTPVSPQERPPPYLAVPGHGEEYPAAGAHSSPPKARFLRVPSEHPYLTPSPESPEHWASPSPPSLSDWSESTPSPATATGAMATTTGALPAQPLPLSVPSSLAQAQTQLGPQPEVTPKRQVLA
Dickkopf-related protein 1 (Homo sapiens), sequence (O94907 whole entry, looked up): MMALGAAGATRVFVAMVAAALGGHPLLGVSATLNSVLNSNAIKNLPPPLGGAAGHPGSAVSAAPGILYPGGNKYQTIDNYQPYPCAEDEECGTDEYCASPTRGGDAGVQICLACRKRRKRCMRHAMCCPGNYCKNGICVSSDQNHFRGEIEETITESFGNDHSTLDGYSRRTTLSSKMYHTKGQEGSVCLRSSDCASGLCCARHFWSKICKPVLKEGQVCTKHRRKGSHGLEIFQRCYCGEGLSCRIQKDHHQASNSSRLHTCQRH

Compound | composite z-score [1] | z-score [2] | z-score [3] | z-score [4] | composite z-score [5] | z-score [6] | composite z-score [7] | composite z-score [8] | composite z-score [9] | composite z-score [10] | composite z-score [11] | composite z-score [12] | composite z-score [13] | z-score [14] | composite z-score [15] | composite z-score [16] | composite z-score [17] | composite z-score [18] | composite z-score [19] | composite z-score [20]
COCCOC(=O)N1C(=O)[C@@]2(c3cc(C#CC4=CCCCC4)ccc31)[C@H](C(=O)N1CCc3cc(OC)c(OC)cc3C1)[C@H]1C(=O)O[C@H](c3ccccc3)[C@H](c3ccccc3)N1[C@@H]2c1ccccc1OCCO | 1.01 | 1.51 (inactive) | 1.35 (inactive) | 2.78 (inactive) | 1.97 | 0.982 (inactive) | 0.0906 | 1.16 | 1.09 | 0.0238 | 0.763 | -0.0567 | 0.185 | -0.176 (inactive) | 0.964 | 1.2 | 0.501 | 1 | 0.406 | 0.59
N#Cc1ccc(NN2C(C(O)c3cccs3)C=CC3C(=O)N(c4ccccc4)C(=O)C32)cc1 (stereo not given) | 0.843 | -1.34 (inactive) | 1.73 (inactive) | 2.72 (inactive) | 3.35 | -0.445 (inactive) | -0.0768 | -0.187 | 0.708 | -0.0357 | 0.15 | -0.0705 | -0.25 | -0.626 (inactive) | 1.18 | 0.349 | 0.55 | 0.642 | -0.271 | 0.207
COCCOC(=O)N1C(=O)[C@@]2(c3cc(C#CC4=CCCCC4)ccc31)[C@H](C(=O)NC[C@H](O)c1ccccc1)[C@H]1C(=O)O[C@H](c3ccccc3)[C@H](c3ccccc3)N1[C@@H]2c1ccc(O)cc1 | 1.54 | 1 (inactive) | 0.0198 (inactive) | 1.83 (inactive) | 2.08 | 2.13 (inactive) | 0.0723 | 0.829 | 1.06 | 0.0937 | 1.14 | 0.298 | 0.124 | -1.06 (inactive) | 1.22 | 1.3 | 0.663 | 1.41 | 1.06 | 1.01
CC(C)NC(=O)[C@@]1(Cc2ccccc2I)c2ccccc2C(=O)N(Cc2ccccc2)[C@H]1c1ccc(CO)cc1 | 1.53 | -0.805 (inactive) | -1.5 (inactive) | -0.291 (inactive) | 2.91 | -0.408 (inactive) | -0.0354 | 1.04 | 1.09 | -0.0605 | 1.45 | 0.461 | 0.715 | -0.227 (inactive) | 0.954 | 1.28 | 0.136 | 1.09 | 0.0622 | 0.315
N#Cc1ccc(NN2C(C(O)C3CCCCC3)C=CC3C(=O)N(c4ccccc4)C(=O)C32)cc1 (stereo not given) | 1.45 | -0.21 (inactive) | 0.661 (inactive) | 2.46 (inactive) | 3.26 | -1.08 (inactive) | 0.217 | -0.0519 | 1.03 | 0.0065 | 0.908 | 0.458 | 0.811 | 1.23 (inactive) | 1.09 | 1.3 | -0.0355 | 1.28 | -0.547 | 0.249
CCCC[C@H]1OB(O)C[C@H]2C1=C(C)C[C@H]1C(=O)N(Cc3ccccc3)C(=O)[C@H]12 | 0.705 | -0.482 (inactive) | -1.33 (inactive) | -1.04 (inactive) | 0.342 | 1.75 (inactive) | -0.102 | 0.919 | 0.666 | 0.0215 | 0.148 | -0.109 | -0.665 | 0.0984 (inactive) | 1.13 | 0.507 | 0.244 | 1.25 | 0.999 | 0.181
O=C(NCc1ccccc1)[C@]1(CCS(=O)(=O)c2ccccc2)N=C(c2ccc(OCCCO)cc2)O[C@@H]1c1ccccc1 | 1.57 | 0.63 (inactive) | 0.194 (inactive) | 36.9 (active) | 1.78 | 0.887 (inactive) | -0.0552 | 0.204 | 1.07 | 0.219 | 1.31 | 0.255 | 0.264 | 0.637 (inactive) | 1.42 | 1.32 | 0.325 | 1.41 | 0.168 | 0.604
Cc1ccc(S[C@]2(C(=O)NCc3ccccc3)CC(=O)N(Cc3ccccc3Cl)[C@@H]2c2ccc(CO)cc2I)cc1 | 1.08 | -3.68 (inactive) | -3.05 (inactive) | 0.103 (inactive) | 1.65 | -0.592 (inactive) | 0.114 | -1.07 | -0.109 | -0.168 | 0.49 | 0.302 | 1.13 | -1.6 (inactive) | -0.761 | -0.528 | -1.17 | -0.689 | -1.22 | 0.962
Cc1ccccc1C(O)C1C=CC2C(=O)N(C)C(=O)C2N1Nc1ccccc1 (stereo not given) | 1.25 | -0.145 (inactive) | -0.885 (inactive) | -0.0194 (inactive) | 2.98 | -1.43 (inactive) | 0.149 | -0.657 | 0.993 | -0.0634 | 1.06 | 0.973 | 1.07 | 0.0737 (inactive) | 0.2 | 0.63 | -0.0369 | 0.304 | 0.0139 | 1.16
O=C1C2C=CC(C(O)c3ccc(B(O)O)cc3)N(Nc3ccccc3)C2C(=O)N1c1ccccc1 (stereo not given) | -0.592 | 0.428 (inactive) | -4.7 (inactive) | 0.642 (inactive) | 0.935 | -1.2 (inactive) | 0.229 | -1.11 | -0.085 | -0.041 | -0.0545 | 0.82 | 0.634 | -0.451 (inactive) | -0.322 | -1.15 | -0.134 | -0.593 | -0.502 | 1.16
